# Reference: PubChem BioAssay AID1981 (Southern Research Specialized Biocontainment Screening …, 2009)
# Out of some 2,200 compounds screened, about 480 (22%) were called active. Only a sample is shown. Measured potencies and affinities stand elsewhere. A number with no mark means an inactive call. How the calls were made is not given here.
# Assay: S. Typhimurium GFP fluorescence dose response in modified counterscreen for PhoP regulon inhibitor project (AID 1981);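 further: 0% = induced DMSO wells and 100% = uninduced wells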
# Details: 4 h; series mostly up to 150 µM; inhibition: at the top concentration
row,Compound,inhibition
1,Cc1ccc(CNc2oc(-c3cccs3)nc2C#N)cc1,-4.93%
2,COc1cccc2[nH]c3c(N4CCC(C)CC4)ncnc3c12,-13.9%
3,NCCCC[C@H]1CN=C(N)N1CCC12CC3CC(CC(C3)C1)C2,18.9%
4,COCC(=O)N=Nc1c(O)[nH]c2ccccc12,-15.3%
5,C(=N\N1CCN(C2c3ccccc3-c3ccccc32)CC1)/c1cccs1,1.11%
6,Cc1ccc(C(=O)Oc2ccc(C(=O)COC(=O)c3cnccn3)cc2)cc1,-14%
7,O=[N+]([O-])c1ccc(CNC2CCCc3ccccc32)cc1 (stereo not drawn),20.9%
8,COc1cc(C2Nc3cccc4cccc(c34)N2)cc(OC)c1O,-22.2%
9,CCOC(=O)CCCc1c[nH]c2ccccc12,-4.56%
10,COc1ccc(-n2c(C)cc(C(=O)Cn3nc(C(=O)O)c4ccccc4c3=O)c2C)cc1,-19.3%
11,NNc1nc2c(-c3cccc(C(F)(F)F)c3)nnn2c2ccccc12,17.3%
12,O=C(Nc1ccc(Br)cc1)c1ccc(F)c(S(=O)(=O)NCc2cccs2)c1,-7.31%
13,Cc1cc(C)cc(CC(Cc2nc3ccccc3[nH]2)c2nc3ccccc3[nH]2)c1 (stereo not drawn),-0.97%
14,O=C(/C=C/c1ccco1)NC(=S)Nc1ccc(N2CCCC2)cc1,3.26%
15,Cc1cc2ncn(C3CC(=O)N(Cc4ccc(N5CCCC5=O)cc4)C3=O)c2cc1C (stereo not drawn),-11.8%
16,O=C(NC(=Nc1ccccc1)N1CCOCC1)Nc1ccccc1,-10.8%
17,Cc1ccc(NC(=O)NCC2CCN(Cc3cccc(Cl)c3)CC2)cc1Cl,15%
18,Cc1ccc(NC(=O)c2cc(S(=O)(=O)N3CCC4(CC3)OCCO4)ccc2F)cc1,-7.76%
19,COc1ccc(-c2cc(-c3ccc(OC)c(OC)c3)n[nH]2)c(O)c1,13.4%
20,COc1ccc(-c2ccc(C#N)c(SCC(=O)NCCc3ccccc3)n2)cc1OC,4.81%
21,Cc1cc(C)n2c(SCC(=O)NCc3ccco3)nnc2n1,-0.83%
22,Cc1ccc(C(=O)C2COC(=O)C2)cc1 (stereo not drawn),17.3%

row,Compound,inhibition
1,COc1ccc(C2COC(=O)C2=N)c(NC(=O)c2ccc(Cl)cc2)c1 (stereo not drawn),-2.01%
2,COc1ccc(OC)c(C(C(=O)NCc2ccco2)N(C(=O)Cn2nnc3ccccc32)C(C)C)c1 (stereo not drawn),7.56%
3,O=C(NCc1cccnc1)c1ccc(Cl)cc1[N+](=O)[O-],0.21%
4,Cc1ccc(NC(=O)COc2ncnc3c(Cl)cc(Cl)cc23)cc1[N+](=O)[O-],-16.4%
5,Cc1ccc(C)c(NC(=S)NCCSc2ccc(Cl)cc2)c1,-11.1%
6,O=C1c2cccc(OCC(=O)N3N=C(c4cccs4)CC3c3ccc(F)cc3)c2CCN1Cc1cccnc1 (stereo not drawn),13.8%
7,Cc1ccc(NS(=O)(=O)c2ccc(N3C(=O)CCC3=O)cc2)cc1,-4.31%
8,CCOc1ccc(NC(=O)Nc2cccs2)cc1,6.84%
9,CC(C)CCNC(=O)C12CN(Cc3ccccc3)CC1C(c1cccc([N+](=O)[O-])c1)=NO2 (stereo not drawn),-8.23%
10,O=C(Nc1cc(C(F)(F)F)ccc1Cl)C(NCc1ccccc1)c1ccccc1 (stereo not drawn),-8.13%
11,Cc1oc(CC(C)C)c(CN)c1C(=O)O,12.2%
12,CCOC(=O)C1=C(C)NC(=O)NC1c1c(OCC(=O)N2CCCCC2)ccc2ccccc12 (stereo not drawn),-15.9%
13,COc1ccc(C2=NOC(C(=O)Nc3ccc(C)cc3)C2)cc1OC (stereo not drawn),0.99%
14,Cc1cc([N+](=O)[O-])cc2ncccc12,12.3%
15,C=CCn1c(SCCOc2ccc(OC)cc2)nnc1C(C)NC(=O)c1ccc(OC)cc1 (stereo not drawn),-2.1%
16,COc1ccc(-n2c(CNc3ccc(C)cc3)nnc2SCc2ccccc2)cc1,-15.6%
17,Cc1ccc2nc(SCC(=O)c3c(C)[nH]c4ccccc34)[nH]c2c1,1.78%
18,CCOC(=O)c1c(-c2ccc(C)o2)csc1N,-4.43%
19,CCOC(=O)c1ccccc1C(=O)N1CCOCCOCCOCC1,4.51%
20,O=C1N2CCCc3cccc(c32)C12Nc1ccccc1S2 (stereo not drawn),-10.7%
21,N/C(=N\OC(=O)c1cccs1)C1(c2ccc(Cl)cc2Cl)CC1,-5.97%
22,Nc1c(C(=O)Nc2ccc(F)cc2)sc2nc(-c3ccco3)ccc12,6.83%

row,Compound,inhibition
1,CCOc1ccc(N/C=C/C(=O)c2ccc(OC)cc2)c([N+](=O)[O-])c1,-20%
2,CCCCCCOC(=O)Sc1nc2ccccc2o1,-4.37%
3,CCCCOC(=O)CSc1nc2c(c(=O)[nH]c(=O)n2C)n1C/C=C(\C)Cl,-16%
4,O=S1(=O)C=CC(Nc2ccccc2)C1 (stereo not drawn),19%
5,C=CCNC(=O)C(=O)NN=C1CCN(C)CC1,-15.8%
6,COc1cccc(C(=O)Oc2c(CN3CCOCC3)cc(Cl)c3cccnc23)c1,14.8%
7,COc1ccc2nc(NC(=O)C3CCCN3S(=O)(=O)c3ccc(C)cc3)sc2c1 (stereo not drawn),-19.9%
8,c1ccc2[nH]c(CSc3nccs3)nc2c1,3.16%
9,CC(=O)c1ccc(NC(=S)NC(NC(=O)c2ccco2)C(Cl)(Cl)Cl)cc1 (stereo not drawn),22.7%
10,CN(C)c1ccc([C@@H]2[C@@H]([N+](=O)[O-])[C@H]3C=Cc4ccccc4N3[C@H]2C(=O)c2ccc(Cl)cc2)cc1,19.8%
11,O=C(O)c1cc(O)c2c(c1)[C@@H]([C@H]1c3cc(C(=O)O)cc(O)c3C(=O)c3c(O[C@@H]4O[C@H](CO)[C@@H](O)[C@H](O)[C@H]4O)cccc31)c1cccc(OC3O[C@H](CO)[C@@H](O)[C@H](O)[C@H]3O)c1C2=O (stereo partly drawn),18.6%
12,O=C(CCN1C(=O)C2C3C=CC(C3)C2C1=O)N1CCN(c2cccc(Cl)c2)CC1 (stereo not drawn),-1.12%
13,CCCOc1ccc(C2NC(=S)NC(c3ccccc3)=C2C(=O)Nc2ccc(C)cc2)cc1OC (stereo not drawn),0.31%
14,CCOC(=O)c1c(C)[nH]c(C)c1C(=O)COC(=O)/C=C/c1cccc(F)c1,-26.2%
15,c1ccc2c3c([nH]c2c1)-c1[nH]ncc1CC3,-9.62%
16,COc1ccc(CCN2CC3=C(C2=O)C(c2ccccc2)NC(=O)N3C)cc1OC (stereo not drawn),-24.7%
17,CC1CCN(S(=O)(=O)c2cccc(C(=O)N(C)C3CCS(=O)(=O)C3)c2)CC1 (stereo not drawn),-5.95%
18,COc1ccc(O)c(/C=c2/sc3nc4cc(C)c(C)cc4n3c2=O)c1,-26.9%
19,CC(=O)Nc1cccc(OCC(=O)Nc2ccc(F)cc2)c1,-10.3%
20,O=C1CSc2ccccc2N1Cc1ccc(F)cc1,-15.2%
21,CN1CCN(C(c2cccc(C(F)(F)F)c2)c2nnnn2C(C)(C)C)CC1 (stereo not drawn),-4.85%
22,COc1ccccc1N1CCN(C(CNS(=O)(=O)c2ccccc2)c2cccnc2)CC1 (stereo not drawn),-4.62%

row,Compound,inhibition
1,CC(=O)c1cccc(NC(=O)Nc2cc3sccc3n2C)c1,-13.4%
2,O=C(CN1C(=O)COc2ccccc21)Nc1ccc(F)cc1,-0.13%
3,O=C(O)C1CC=CCC1C(=O)NC12CC3CC(CC(C3)C1)C2 (stereo not drawn),-9.99%
4,CSCCC(NC(=O)c1cccc(C)c1)C(=O)OCC(=O)NC(=O)c1cccn1C (stereo not drawn),-17%
5,CCOC(=O)C1=C(c2ccccc2)N=C2SCC(=O)N2C1c1ccc(O)c(OC)c1 (stereo not drawn),22.2%
6,COC(=O)Cn1cc(C(=O)c2ccco2)c2ccccc21,-3.32%
7,CCCCn1cnc2sc(-c3ccccc3)cc2c1=O,-2.46%
8,Cc1cc2oc(=O)cc(CSc3nc(N)cc(N)n3)c2cc1C,4.49%
9,CC1CCN(c2ccc(NC(=S)NC(=O)c3ccc(-c4cccc([N+](=O)[O-])c4)o3)cc2)CC1,0.2%
10,COc1ccc(-c2csc(Nc3cccnc3)n2)cc1,-13.4%
11,Nc1nnc(SCCOc2ccc(Br)cc2)s1,-21.9%
12,c1ccc(-c2cnn3nnnc3n2)cc1,15.6%
13,CC(C)CNC(=S)NC1CCCC1,0.61%
14,Cc1cc(/C=N/n2cnnc2)c(C)n1-c1ccc(OCc2ccc(F)cc2)cc1,-6.71%
15,COc1ccc(/C=C/c2nc3ccccc3n2Cc2ccccc2OC)cc1,-5.86%
16,COc1cccc(-n2c(N)c(C(=O)Nc3c(C)n(C)n(-c4ccccc4)c3=O)c3nc4ccccc4nc32)c1,24.6%
17,COc1cccc(NC(=S)N/N=C2\CC(C)(C)Oc3ccc(O)cc32)c1,-4.58%
18,CCc1cc2c(NCCC(=O)O)nc(C)nc2s1,-5.57%
19,CN1c2ccccc2C(O)=C(C(=O)Nc2ccccc2)S1(=O)=O,-25.7%
20,O=C(Nc1cccc2ccccc12)c1ccc(Cn2cc(Cl)cn2)cc1,-10.6%
21,Cc1cc(C)n(-c2nc(NCCN(C)C)c3c4c(sc3n2)CCCC4)n1,16.5%
22,Cc1ccc(-c2nnn(CC(=O)Nc3ccccc3-c3ccccc3)n2)c(-n2cnnn2)c1,-20.2%

row,Compound,inhibition
1,Cc1cc(C(C)c2ccccc2)c(O)c(CN2CCOCC2)c1C (stereo not drawn),4.28%
2,O=c1[nH]c(CN2CCCCC2)nc2ccccc12,-0.84%
3,N#Cc1ccc(COC(=O)c2ccc3c(=O)[nH]c(CN4CCOCC4)nc3c2)cc1,-16.6%
4,c1ccc(COc2cccc(CN3CCN(c4ccccn4)CC3)c2)cc1,-14.2%
5,CC1C(C#N)=C(N)OC2=C1C(=O)CCC2 (stereo not drawn),1.35%
6,COc1ccc(C2C(C#N)=C(N)OC3=C2C(=O)CCC3)cc1Cn1cc([N+](=O)[O-])cn1 (stereo not drawn),15.4%
7,CCN(CC)CCCn1c(=S)[nH]c2cc(OC)c(OC)cc2c1=O,-0.94%
8,Cn1c(CO)cnc1SCc1ccc([N+](=O)[O-])cc1,-0.6%
9,COc1ccccc1Nc1nc(-c2c(C)[nH]c3ccccc23)cs1,24.6%
10,CCc1ccc(OCC(=O)Nc2ccc(-c3cc4ccccc4oc3=O)c(OC)c2)cc1,2.11%
11,COc1ccc2oc(=O)cc(C)c2c1,11.9%
12,COc1ccc(S(=O)(=O)n2ccc(-c3ccc(OCCN(C)c4ccccn4)cc3)n2)cc1,-16.7%
13,NNC(=S)Nc1ccc(Cl)cc1,6.57%
14,OCCNc1ccc(Cl)cc1,-9.47%
15,Cc1ccc(S(=O)(=O)NC2c3cccc4cccc(c34)C2Sc2n[nH]c(N)n2)cc1 (stereo not drawn),13.9%
16,Brc1ccc(-c2cnc3n2CCCC3)cc1,15.1%
17,CCCNC1=C(C)C(=O)C2=C(C1=O)C(COC(N)=O)[C@]1(OC)C3NC3CN21 (stereo partly drawn),32.6%
18,Cc1ccc(S(=O)(=O)c2c(N)n(NC(=O)c3ccco3)c3nc4ccccc4nc23)cc1,-0.13%
19,O=C(c1cnsn1)N1CCN(c2ccccc2)CC1,-1.8%
20,COc1ccc(OC)c(C2C=C(C34CC5CC(CC(C5)C3)C4)NC(=S)N2)c1 (stereo not drawn),-20%
